Laboratory results: PMC5540273 (PLoS ONE, 2017)

Columns and labels:
Conditions in all cases: concentration: 1 μM,replicates: in singlicate; n = 1
EPHA7 = test system: EPHA7
EPHA8 = test system: EPHA8
EPHB1 = test system: EPHB1
EPHB2 = test system: EPHB2
EPHB3 = test system: EPHB3
EPHB4 = test system: EPHB4
EPHB6 = test system: EPHB6
ERBB2 = test system: ERBB2
ERBB3 = test system: ERBB3
ERBB4 = test system: ERBB4
ERK1 = test system: T1, ERK1
T1 construct: gene MAPK3

ERK2 = test system: T2, ERK2
T2 construct: gene MAPK1

ERK3 = test system: T3, ERK3
T3 construct: gene MAPK6

ERK4 = test system: T4, ERK4
T4 construct: gene MAPK4

ERK5 = test system: T5, ERK5
T5 construct: gene MAPK7

ERK8 = test system: T6, ERK8
T6 construct: gene MAPK15

ERN1 = test system: ERN1
FAK = test system: T7, FAK
T7 construct: gene PTK2

FER = test system: FER
FES = test system: FES
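Also: KINOMEscan kinase panel screen.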

Cc1ccc(CC(=O)N2CCc3cc(-c4cn(C)c5ncnc(N)c45)ccc32)cc1 [GSK2634758]
%Inh (EPHA7): 4%
%Inh (EPHA8): 13%
%Inh (EPHB1): 7%
%Inh (EPHB2): 0%
%Inh (EPHB3): 0%
%Inh (EPHB4): 10%
%Inh (EPHB6): 53%
%Inh (ERBB2): 0%
%Inh (ERBB3): 10%
%Inh (ERBB4): 18%
%Inh (ERK1): 12%
%Inh (ERK2): 6%
%Inh (ERK3): 0%
%Inh (ERK4): 0%
%Inh (ERK5): 0%
%Inh (ERK8): 0%
%Inh (ERN1): 11%
%Inh (FAK): 0%
%Inh (FER): 19%
%Inh (FES): 0%

CCCC(=O)Nc1n[nH]c2ncccc12 [SB-601436]
%Inh (EPHA7): 0%
%Inh (EPHA8): 0%
%Inh (EPHB1): 0%
%Inh (EPHB2): 0%
%Inh (EPHB3): 12%
%Inh (EPHB4): 16%
%Inh (EPHB6): 0%
%Inh (ERBB2): 0%
%Inh (ERBB3): 0%
%Inh (ERBB4): 0%
%Inh (ERK1): 0%
%Inh (ERK2): 0%
%Inh (ERK3): 0%
%Inh (ERK4): 0%
%Inh (ERK5): 0%
%Inh (ERK8): 0%
%Inh (ERN1): 0%
%Inh (FAK): 0%
%Inh (FER): 0%
%Inh (FES): 12%

CCN1CCN(CCCC(=O)Nc2n[nH]c3nc(-c4ccc(O)cc4)c(Br)cc23)CC1 [SB-731579]
%Inh (EPHA7): 0%
%Inh (EPHA8): 0%
%Inh (EPHB1): 0%
%Inh (EPHB2): 6%
%Inh (EPHB3): 0%
%Inh (EPHB4): 0%
%Inh (EPHB6): 0%
%Inh (ERBB2): 24%
%Inh (ERBB3): 66%
%Inh (ERBB4): 0%
%Inh (ERK1): 0%
%Inh (ERK2): 0%
%Inh (ERK3): 0%
%Inh (ERK4): 0%
%Inh (ERK5): 87%
%Inh (ERK8): 56%
%Inh (ERN1): 0%
%Inh (FAK): 0%
%Inh (FER): 0%
%Inh (FES): 0%

Cn1ccc2ncnc(Oc3ccc(NC(=O)Nc4ccnc(C(F)(F)F)c4)c(Cl)c3)c21
%Inh (EPHA7): 6%
%Inh (EPHA8): 14%
%Inh (EPHB1): 5%
%Inh (EPHB2): 28%
%Inh (EPHB3): 25%
%Inh (EPHB4): 20%
%Inh (EPHB6): 36%
%Inh (ERBB2): 20%
%Inh (ERBB3): 0%
%Inh (ERBB4): 0%
%Inh (ERK1): 0%
%Inh (ERK2): 0%
%Inh (ERK3): 0%
%Inh (ERK4): 0%
%Inh (ERK5): 0%
%Inh (ERK8): 0%
%Inh (ERN1): 11%
%Inh (FAK): 0%
%Inh (FER): 0%
%Inh (FES): 10%

O=C(NOCC1CC1)c1cc(Br)c(F)c(F)c1Nc1ccc(I)cc1Cl
%Inh (EPHA7): 0%
%Inh (EPHA8): 0%
%Inh (EPHB1): 5%
%Inh (EPHB2): 5%
%Inh (EPHB3): 0%
%Inh (EPHB4): 0%
%Inh (EPHB6): 0%
%Inh (ERBB2): 44%
%Inh (ERBB3): 0%
%Inh (ERBB4): 0%
%Inh (ERK1): 0%
%Inh (ERK2): 0%
%Inh (ERK3): 0%
%Inh (ERK4): 0%
%Inh (ERK5): 0%
%Inh (ERK8): 8%
%Inh (ERN1): 0%
%Inh (FAK): 0%
%Inh (FER): 11%
%Inh (FES): 0%

Cn1ccc2ncnc(Oc3ccc(NC(=O)Nc4cnn(C(C)(C)C)c4)c(Cl)c3)c21
%Inh (EPHA7): 27%
%Inh (EPHA8): 41%
%Inh (EPHB1): 15%
%Inh (EPHB2): 50%
%Inh (EPHB3): 29%
%Inh (EPHB4): 15%
%Inh (EPHB6): 48%
%Inh (ERBB2): 31%
%Inh (ERBB3): 9%
%Inh (ERBB4): 12%
%Inh (ERK1): 19%
%Inh (ERK2): 4%
%Inh (ERK3): 0%
%Inh (ERK4): 1%
%Inh (ERK5): 7%
%Inh (ERK8): 25%
%Inh (ERN1): 26%
%Inh (FAK): 0%
%Inh (FER): 0%
%Inh (FES): 13%

CN(c1cccc(CNc2nc(Nc3ccc4c(c3)CC(=O)N4)ncc2C(F)(F)F)c1)S(C)(=O)=O
%Inh (EPHA7): 33%
%Inh (EPHA8): 0%
%Inh (EPHB1): 20%
%Inh (EPHB2): 14%
%Inh (EPHB3): 1%
%Inh (EPHB4): 5%
%Inh (EPHB6): 56%
%Inh (ERBB2): 26%
%Inh (ERBB3): 0%
%Inh (ERBB4): 6%
%Inh (ERK1): 3%
%Inh (ERK2): 41%
%Inh (ERK3): 0%
%Inh (ERK4): 0%
%Inh (ERK5): 18%
%Inh (ERK8): 79%
%Inh (ERN1): 11%
%Inh (FER): 65%
%Inh (FES): 62%

CNC(=O)c1ccccc1Nc1nc(Nc2cccc(CS(C)(=O)=O)c2)ncc1C.O=CO [GSK1520489]
%Inh (EPHA7): 96.6%
%Inh (EPHA8): 96.2%
%Inh (EPHB1): 99.9%
%Inh (EPHB2): 88%
%Inh (EPHB3): 9%
%Inh (EPHB4): 91.6%
%Inh (EPHB6): 92.8%
%Inh (ERBB2): 92.1%
%Inh (ERBB3): 3%
%Inh (ERBB4): 98.2%
%Inh (ERK1): 46%
%Inh (ERK2): 60%
%Inh (ERK3): 35%
%Inh (ERK4): 35%
%Inh (ERK5): 0%
%Inh (ERK8): 80%
%Inh (ERN1): 58%
%Inh (FAK): 99.9%
%Inh (FER): 96%
%Inh (FES): 38%
